Data reported in the OligoGym collection.

Target: IFNA17
Assay: pooled miR-30 sensor sort-seq; sequence = guide strand
Conditions: shRNA
Also: reference of the scale not given here.

| Sequence | sensor-assay potency score (higher = more potent) |
| --- | --- |
| TGTATTTCTTCTCTGTTAGATA | -1.15 |
| TTCCAGGTTATTCAGTTGCTGG | -1.21 |
| TCTGAGGCAGATCACAGCCTAG | -1.69 |
| TCTTCCATCCCAACCTCCTGTA | -0.396 |
| TATTTTTTGCAAGTTTGTTGAA | -0.556 |
| TTCTCTGTTAGATAAAGAGTGA | -0.598 |
| TCTTCTGGAACTGGTTGCCATC | -1.69 |
| TAGAGAACAGATGGATTTGTAG | -0.448 |
| TTGCTGGTAAAGTTCAGTGGAA | -0.731 |
| TATCACACATGCTTCCAGGTTA | 0.103 |

Target: IFT52
Assay: as above
Conditions: shRNA

| Sequence | sensor-assay potency score (higher = more potent) |
| --- | --- |
| TTCTTCAGTACACTTATTGGTA | -0.369 |
| TTTCACATTTAGCTGCTCGTGA | 0.557 |
| TGAACATGTGACATGAACCAAG | -0.609 |
| TGAATCTTCCAATTACTCCGAA | 0.152 |
| TTTGGCATCCTGTTGGTCCTTT | 0.0621 |
| TTAATATTGGTGTCAAATCTGG | -0.514 |
| TATTCTTCTAGTAAAAAGTTAA | -1.44 |
